Most compounds without a hit are left out; they make up all but 3.3% or so of the library.
NPSR antagonist – qHTS Assay for Antagonists of the Neuropeptide S Receptor: cAMP Signal Transduction | CHO-NPSR cells, cAMP TR-FRET, antagonist mode | Potency, µM (highest dose often 38.3 µM), usual class: inhibitors | 1% of 220,000 active | Q6W5P4 | AID 1461, 2008; further: nearly all actives have a fitted effect of over 50% in size
Target sequence (Q6W5P4 whole entry, looked up): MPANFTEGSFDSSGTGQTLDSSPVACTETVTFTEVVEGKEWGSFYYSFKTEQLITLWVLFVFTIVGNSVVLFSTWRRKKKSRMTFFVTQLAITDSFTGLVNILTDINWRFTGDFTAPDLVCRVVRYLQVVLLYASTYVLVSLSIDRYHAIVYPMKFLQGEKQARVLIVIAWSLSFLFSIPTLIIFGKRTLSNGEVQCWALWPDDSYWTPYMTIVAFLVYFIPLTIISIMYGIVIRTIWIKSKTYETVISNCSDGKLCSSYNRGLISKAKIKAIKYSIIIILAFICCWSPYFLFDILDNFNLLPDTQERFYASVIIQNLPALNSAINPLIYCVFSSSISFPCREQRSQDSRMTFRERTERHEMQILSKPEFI
Tau fluor cs – Counterscreen qHTS for Inhibitors of Tau Fibril Formation, Fluorescence Polarization; tau K18 P301L Alexa594 fluorescence, heparin fibrillization; Potency, µM (series often up to 57.7 µM); 0.93% of 280,000 active; further: nearly all actives have a fitted effect of over 55% in size
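Human tau K18 P301L (15 uM unlabeled, 0.24 uM Alexa 594-labeled) in 100 mM sodium acetate pH 7 with 20 uM heparin, 6 hr at 37 C. ThT 30 uM added, 1 hr ambient; Alexa 594 FP and total fluorescence read at 555/632 nm.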
KinaseGlo FLuc – Counterscreen for Luciferase (Kinase-Glo TM) Inhibition; Luciferin 4-monooxygenase (Photuris pensylvanica), Q27757; Kinase-Glo luciferase, ATP luminescence, 8 min; Potency, µM (titrated, usually from 38.3 µM), hits mostly inhibitors; 0.28% of 200,000 active; further: nearly all actives have a fitted effect of over 60% in size
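Light output from Kinase-Glo luciferase with luciferin and 10 uM ATP in 50 mM imidazole pH 7.2, KCl, MgCl2, Tween 20, BSA; compound pin-delivered, 8-min ambient incubation, then luminescence read.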
Tau fibril FP – qHTS for Inhibitors of Tau Fibril Formation, Fluorescence Polarization; 0.39% of 280,000 active; Potency, µM (highest dose often 57.7 µM), most hits filed as inhibitors; K18 P301L tau heparin fibrillization, Alexa594 FP, 6 h; further: nearly all actives have a fitted effect of over 55% in size
Target sequence (P10636 561-689 P618L limits assumed): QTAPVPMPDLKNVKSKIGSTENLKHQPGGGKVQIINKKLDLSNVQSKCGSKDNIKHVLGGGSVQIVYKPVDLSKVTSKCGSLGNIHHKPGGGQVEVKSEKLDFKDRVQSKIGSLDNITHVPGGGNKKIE
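Human K18 P301L fragment (15 uM unlabeled plus 0.24 uM Alexa 594-labeled) in 100 mM sodium acetate pH 7 with compound, aggregation induced by 20 uM heparin for 6 hr at 37 C. ThT (30 uM) added for 1 hr, then Alexa 594 FP read.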
Tau fibril ThT – qHTS for Inhibitors of Tau Fibril Formation, Thioflavin T Binding | Microtubule-associated protein tau (Homo sapiens), P10636 | recombinant tau K18 P301L, heparin-induced fibrillization, ThT fluorescence | Potency, µM (highest dose often 57.4 µM), usual class: inhibitors | 2.1% of 270,000 active; further: nearly all actives have a fitted effect of over 55% in size
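Fibril formation assay: tau K18 P301L at 15 uM with trace Alexa 594 label, heparin inducer 20 uM, pH 7 sodium acetate buffer, 37 C for 6 hr; endpoint ThT signal.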
Large screens that a line does not name were inactive; [ ] = remark or other dose. The call rests on the fitted dose curve; in most records, active means well fitted curve in the direction sought with a large enough effect; inconclusive means small, poorly fitted or top-dose-only effect, or another doubt; inactive means no such curve, though single readings can be large; an effect the other way counts as inactive or inconclusive.

Cc1oc(-c2cccc(Cl)c2)nc1CS(=O)(=O)CC(=O)NC(C)CCc1ccccc1 (stereo unspecified)	none (no result: NPSR antagonist, KinaseGlo FLuc)
NC(=O)CC(NC(=O)c1ccccc1)c1ccc(NCCOc2ccccc2)c([N+](=O)[O-])c1 (stereo unspecified)	Tau fibril ThT 13µM (no result: KinaseGlo FLuc)
COc1ccccc1NC(=O)c1ccc(N)cc1	none
O=C(Nc1ccc(F)cc1)C(=O)c1c(O)[nH]c2ccc([N+](=O)[O-])cc12	Tau fibril ThT 15.8µM (no result: KinaseGlo FLuc)
COc1ccc(CCNC(=O)CCCn2c(=O)c3ccccc3n(Cc3ccccc3C#N)c2=O)cc1OC	none (no result: NPSR antagonist, KinaseGlo FLuc)
CC(C)C(=O)Nc1ccc(NC(=S)NC(=O)c2ccc([N+](=O)[O-])cc2)cc1	Tau fibril ThT 7.1µM
Clc1ccc2c(c1)c1cc(Cl)ccc1n2CN1CCOCC1	Tau fluor cs inconclusive, Tau fibril FP 13µM, Tau fibril ThT inconclusive
Cc1nc(N/N=C/c2ccccn2)sc1C	NPSR antagonist 4µM, KinaseGlo FLuc 8.9µM, Tau fibril ThT inconclusive
CCN1CCN(CC(=O)Nc2ccc(Cl)c(S(=O)(=O)N(C)C)c2)CC1	none
Cc1cc(C)cc(NC(=O)C2CCCN2S(=O)(=O)c2cccc3nsnc23)c1 (stereo unspecified)	none (no result: NPSR antagonist, KinaseGlo FLuc)
CCOC(=O)CC1C(=O)NCCN1c1nc2c(C)cccn2c(=O)c1/C=C1\SC(=S)N(CC(C)C)C1=O (stereo unspecified)	NPSR antagonist 10µM, Tau fibril ThT 10µM (no result: KinaseGlo FLuc)
Clc1cccc(Nc2ncnc3c2nc2n3CCCCC2)c1	none (no result: NPSR antagonist, KinaseGlo FLuc)
CCOc1ccc(N/C=C/C(=O)c2ccccc2)c([N+](=O)[O-])c1	Tau fluor cs inconclusive, KinaseGlo FLuc 11µM, Tau fibril ThT 1.4µM
COC(=O)CN(Cc1ccccc1)S(=O)(=O)c1ccc(OC)c(OC)c1	Tau fibril FP inconclusive, Tau fibril ThT 15.8µM
CC(C)Oc1ccc2c(=O)c3cc(C(=O)O)ccc3oc2c1	none (no result: NPSR antagonist)
Cc1ccc2[nH]cc(C(c3ccccc3)c3ccc(C)s3)c2c1 (stereo unspecified)	Tau fluor cs 10µM[quencher] (no result: NPSR antagonist, KinaseGlo FLuc)
Cc1cccc2c1N(Cc1ccccc1OCCC(C)C)C(=O)C2=O	Tau fibril ThT 25µM (no result: NPSR antagonist, KinaseGlo FLuc)
CCNC(=S)NNC(=O)c1cc(-c2cccc(C)c2)nc2ccccc12	KinaseGlo FLuc 13µM, Tau fibril FP inconclusive
Cc1oc(-c2ccccc2Cl)nc1CS(=O)CC(=O)NCc1ccccc1Cl (stereo unspecified)	Tau fibril ThT inconclusive (no result: NPSR antagonist, KinaseGlo FLuc)
CC(C)C(=O)Nc1ccc2nc(SCC(=O)N3CCCC3)sc2c1	none (no result: NPSR antagonist, KinaseGlo FLuc)
O=C(c1ccc(N2CCCCC2)c([N+](=O)[O-])c1)N1CCN(c2ccccn2)CC1	Tau fibril ThT inconclusive
O=C(O)c1cc(N/N=C/C(Cl)=C/c2ccccc2)ccc1Cl	Tau fibril ThT 14µM
Cc1nn(CCc2nc(-c3ccco3)cs2)c2[nH]c(=O)cc(C(F)(F)F)c12	Tau fibril FP inconclusive, Tau fibril ThT 25.1µM
CCOC(=O)c1ccc(NC(=O)C2Cc3ccccc3C(=O)O2)cc1 (stereo unspecified)	Tau fibril ThT inconclusive (no result: NPSR antagonist, KinaseGlo FLuc)
O=C(Nc1ccc(-c2nc3ccccc3s2)c(O)c1)c1ccc(Br)cc1	Tau fibril ThT inconclusive (no result: NPSR antagonist, KinaseGlo FLuc)
Cc1ccnc(N2C(=O)c3ccccc3C2Nc2cccc(C)c2C)c1 (stereo unspecified)	none
O=C1C2CC=CCC2C(=O)N1c1ccc(N2CCN(c3ccccn3)CC2)c([N+](=O)[O-])c1 (stereo unspecified)	Tau fibril ThT 14.1µM
Cc1cc(C2=NNC(=Nc3ccccc3)SC2)c(C)n1C	Tau fibril ThT inconclusive
COc1cccc2c1C(=O)c1c(O)c3c(c(O)c1C2=O)C[C@@](O)(C(=O)CO)C[C@@H]3O[C@@H]1C[C@H](N)[C@H](O)[C@H](C)O1	Tau fibril FP inconclusive, Tau fibril ThT 13µM (no result: NPSR antagonist)
CCOc1ccc(S(=O)(=O)N/N=C2/CCCC(=O)C2)cc1	none
c1ccc2c(c1)[nH]c1c(N3CCCC3)ncnc12	none
O=C(C[n+]1ccc(CCSc2ccc(F)cc2)cc1)c1ccccc1	Tau fibril FP inconclusive, Tau fibril ThT 28µM

Screening results as filed in PubChem.
